# Only some compounds are listed: those with a hit (about 4.4% of all), similar ones and a draw of the others.
# tim23-1 inh: inhibits growth of tim23-1 mutant yeast; AID 463212; inhibition, % at 20 µM; 330,000 tested, 1.3% active; S. cerevisiae tim23-1 growth, BacTiter-Glo luminescence, 24 h;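 active = growth inhibition of the mutant yeast at or above 50%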;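 note: temperature-sensitive mutant grown at 25 °C; plate controls were DMSO-treated mutant yeast for no effect and medium wells lacking yeast for full effect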
# TIM10 inh: inhibits growth of TIM10 yeast strain. inhibition, % at 10 µM. 330,000 tested, 1.4% active. S. cerevisiae TIM10 strain growth, BacTiter-Glo luminescence, 24 h. AID 463195;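 active = inhibition of 40% or more at the single tested concentration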;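 note: wild-type TIM10 isogenic control strain grown at permissive 25 °C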
# tim10-1 inh: inhibits growth of tim10-1 mutant yeast | 330,000 tested, 2.2% active | inhibition, % at 20 µM | S. cerevisiae tim10-1 ts strain growth, BacTiter-Glo, 24 h | AID 463190;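 active = inhibition of at least 40%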;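 note: mutant grown at 25 °C; 0% = DMSO wells with yeast and 100% = wells holding no yeast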
# PfHsp90 yeast 2: inhibits growth of yeast expressing Plasmodium falciparum Hsp90; AID 504621; 310,000 tested, 0.32% active; S. cerevisiae expressing PfHsp90, BacTiter-Glo ATP, 48 h; yeast lacking PDR1 and PDR3 efflux regulators; inhibition, % at 9.4 µM;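 active = every replicate shows inhibition above about 80%, whatever the replicate mean, limit read from the data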;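 note: 0% = DMSO neutral controls and 100% = 20 µM radicicol positive controls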
# Mot1-301 SUMO: inhibitors of SUMOylation pathway: yeast Mot1-301 growth rescue | S. cerevisiae Mot1-301 growth rescue, ATP luminescence, 38.5C; percent above DMSO median, 100 means doubled | growth rescue, % at 18.8 µM | 320,000 tested, 1% active | AID 2716;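 active = every valid replicate shows activation above 250% relative to neutral control wells; inactive = the rest, any valid replicate at or below 250%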;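 note: OY570 slx delta 5 strain wells were the positive control but not used for scaling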
# tim10-1 conf: confirmation of tim10-1 mutant yeast growth inhibitors; 7,400 tested, 56% active; AID 463213; S. cerevisiae tim10-1 ts strain growth, BacTiter-Glo, 24 h; inhibition, % at 20 µM; shares compounds with tim10-1 inh;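 active = inhibition of yeast growth at or above a set limit in either of two repeat tests at 20 µM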;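 note: tim10-1 mutant grown at permissive 25 °C to find synthetic lethal compounds; 0% = DMSO yeast wells and 100% = medium wells without yeast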
# TIM10 conf: TIM10 yeast growth inhibition, confirmed | shares compounds with TIM10 inh | S. cerevisiae tim10 strain growth, BacTiter-Glo luminescence, 24 h | inhibition, % at 10 µM | 4,600 tested, 63% active | AID 463215;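 active = inhibition of yeast growth at or above a set limit in either of two replicates at 10 µM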;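 note: this counterscreen used the strain with wild-type TIM10; 0% = yeast with DMSO and 100% = medium wells lacking yeast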
# tim23-1 conf: confirmation of tim23-1 mutant yeast growth inhibitors; inhibition, % at 20 µM; S. cerevisiae tim23-1 growth, BacTiter-Glo luminescence, 24 h; shares compounds with tim23-1 inh; AID 463218; 4,400 tested, 83% active;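 active = inhibition above about 39% in either of two replicate wells at 20 µM, limit read from the data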;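 note: temperature-sensitive tim23-1 mutant grown at 25 °C; 0% = DMSO wells with yeast and 100% = medium wells without yeast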
# * = called active by the depositor; x = no result given.
SMILES,tim23-1 inh,TIM10 inh,tim10-1 inh,PfHsp90 yeast 2,Mot1-301 SUMO,tim10-1 conf,TIM10 conf,tim23-1 conf
Cn1c(O)c(/C=C2\C=NN=C2c2ccccc2)sc1=S,65*,42*,57*,-20,-3,42*,42*,57*
CC(C)(C)C(=O)Nc1ccc(C(=O)OC2CCCCC2)cc1,50*,39,41*,-5,17,28,x,42*
COc1ccc(/C=C(\C#N)C(=O)NC2CCS(=O)(=O)C2)cc1OC (stereo unspecified),14,-9,2,-3,4,x,x,x
Cc1c(C)n(CC(O)CN2C(=O)c3ccccc3S2(=O)=O)c2ccccc12 (stereo unspecified),74*,43*,66*,-11,-20,65*,49*,89*
CCOC(=O)C1=C(Cc2ccc(C)cc2)C(=O)c2ccccc2C1=O,61*,57*,62*,x,4,68*,67*,60*
Cc1nc(SCC(=O)NNC(=O)c2ccc(F)cc2)c2ccccc2n1,-3,-9,-2,-28,12,x,x,x
Cc1ccc(/C(N)=N/OC(=O)CCCc2ccccc2)cc1,70*,60*,54*,7,-7,49*,63*,66*
Cc1c(C(=O)Nc2nc3ccccc3[nH]2)oc2ccc(Br)cc12,13,8,8,-34,0,x,x,x
CCOC(=O)N1CCN(C(=S)NC(=O)c2c(-c3c(Cl)cccc3Cl)noc2C)CC1,22,40,39,0,-12,x,22,x
C(=C\c1nc(N2CCCCCC2)c2ccccc2n1)/c1ccccc1,50*,44*,46*,-23,60,31*,19,38
CCC(=O)NC(c1ccc(Cl)cc1Cl)c1ccc2cccnc2c1O (stereo unspecified),61*,6,48*,111*,-4,25,x,52*
O=C(Nc1ccc(S(=O)(=O)N2CCCCC2)cc1)c1ccc(Cl)nc1,47,31,17,x,20,x,x,x
Cc1nc(Nc2cccc(F)c2)c2oc3ccccc3c2n1,55*,5,44*,-10,-2,29,x,60*
O=C(O)c1cc(S(=O)(=O)NC(CO)C(O)c2ccc([N+](=O)[O-])cc2)ccc1Br (stereo unspecified),-4,-3,2,11,6,x,x,x
Clc1cc(/C=N\NC2=NCCN2)cc(Cl)n1,0,26,0,x,8,x,x,x
N/C(=N\OC(=O)c1ccco1)c1cccc(Br)c1,64*,61*,56*,-7,x,56*,54*,45*
COc1ccc(C(=O)NCCS(=O)(=O)N2CCCC2)cc1,-12,-1,-2,5,-3,x,x,x
N/C(=N\OC(=O)c1cccs1)c1ccc(Cl)cc1,82*,84*,69*,x,-4,53*,84*,91*
Cc1noc(C)c1C(=O)Nc1nc2ccc(Cl)cc2s1,62*,32,50*,29,10,32*,x,47*
Cc1ccc(C(=O)C2CCN(CC(=O)NC3CCCC3)CC2)cc1,-3,-3,-6,8,-6,x,x,x
CCCc1cc(C(N)=O)c(NC(=O)c2ccoc2C)s1,65*,34,47*,3,4,34*,x,68*
COc1cccc(C(=O)OC(C)CN2CCCC2)c1 (stereo unspecified),9,-12,8,1,50,x,x,x
O=C(/C=C/c1cccc(C(F)(F)F)c1)Nc1cccc(C(F)(F)F)c1,72*,58*,55*,105*,21,56*,53*,69*
CC1=CC(=NOC(=O)c2cccc([N+](=O)[O-])c2)C=C(C)C1=O,57*,20,45*,-7,0,36*,x,64*
CN(C)CCCO[C@@H]1[C@H]2OC(C)(C)O[C@H]2O[C@@H]1[C@H](O)CO,-10,2,-8,6,-13,x,x,x
SMILES,tim23-1 inh,TIM10 inh,tim10-1 inh,PfHsp90 yeast 2,Mot1-301 SUMO,tim10-1 conf,TIM10 conf,tim23-1 conf
Cc1cn(CC(=O)N(C)Cc2ccco2)c(=O)[nH]c1=O,x,x,x,-10,x,x,x,x
CC(=O)c1cccc(NC(=S)NCCc2ccc(F)cc2)c1,24,23,4,-22,x,x,x,x
CCN(CC)c1ccc(NC(=O)c2cc(Cl)ccc2OC)cc1,50*,26,43*,-15,415,32*,x,44*
COc1ccc(/C=N/Nc2nc(Nc3ccccc3)nc(N3CCCC3)n2)cc1[N+](=O)[O-],0,8,-8,13,7,x,x,x
FC(F)(F)c1cccc(-n2cc(-c3ccccc3)[nH]c2=S)c1,56*,35,48*,14,-10,35*,x,50*
CCCOC(=O)/C(=C\C=C\c1ccco1)NC(=O)c1ccccc1,13,16,23,0,-14,x,x,x
COCC(C)n1c(SCC(=O)Nc2c(C)n(C)n(-c3ccccc3)c2=O)nc2ccccc2c1=O (stereo unspecified),8,5,9,14,10,x,x,x
CCc1nn(CCCC(=O)NCc2ccccc2Br)c(=O)c2cc3occc3n12,50*,3,43*,17,16,-4,x,54*
O=C1c2c(Cl)c(Cl)c(Cl)c(Cl)c2C(=O)N1c1nccs1,x,x,x,9,x,x,x,x
N/C(=N\OC(=O)c1cccc2ccccc12)c1ccc(Br)cc1,63*,69*,67*,16,9,61*,69*,68*
O=C(Nc1ccc2c(c1)OCCO2)NC12CC3CC(CC(C3)C1)C2,59*,47*,51*,-10,15,43*,31,43*
CC(=O)NCCc1c(C)n(Cc2ccccc2)c2ccccc12,12,6,20,1,0,x,x,x
Fc1c(F)c(F)c(N/N=C/c2c[nH]c3ccccc23)c(F)c1F,80*,61*,59*,-24,55,55*,-2,43*
COc1ccc(C(=O)NC(CCSC)C(=O)NCc2nnc3ccccn23)cc1 (stereo unspecified),1,-2,-2,-6,x,x,x,x
O=C(O)C1C2C=CC(C3CC23)C1C(=O)NCCc1ccccc1 (stereo unspecified),-5,6,6,-5,-3,x,x,x
Cn1nc(-c2ccc(Cl)cc2)nc2c(=O)n(C)c(=O)nc1-2,77*,95*,93*,x,104,92*,99*,80*

# Screening results (PubChem BioAssay)
